Screens from PubChem BioAssay.
An excerpt weighted towards active compounds, which were near 2.1% of everything screened.
ROS inducer = ROS inducers in U2OS cancer cells, primary screen, cell-based, H2DCF-DA fluorescence. U2OS ROS induction. ROS induction (% of piperlongumine), % at 10 µM. actives 2% (n = 46,000); in the data active = ROS induction above about 79%, passing the limit was not always enough;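 note: 0% = DMSO vehicle median and 100% = reference compound median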
YB-1 expression = inhibitors of YB-1 gene expression, primary screen, cell-based, fluorescence. AID 434959, 2010. actives 0.37% (n = 30,000). U2OS, qRT-PCR YB-1 vs CDIP delta delta Cp, 16 h; stronger effect = higher value; zero = DMSO, each unit about twofold. delta delta Cp (YB-1 minus CDIP) (concentration not given with the values);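 active = delta delta Cp rounded down to an integer at or above 3, about 3 SD of DMSO wells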;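 note: higher means less YB-1 transcript or more CDIP transcript relative to DMSO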
* hit, by the source's call; x = no result shown.

SMILES | ROS inducer | YB-1 expression
FC(F)(F)c1cc(-c2ccc3ccccc3c2)no1 | 9.1 | -0.197
CCCc1c(C(=O)OCC)c(C(=O)OCC)c2c(-c3ccccc3)nc(N3CCOCC3)nn12 | 114.1* | 3.23*
CCCCC1(CC(=O)N2CCOCC2)C(=O)N(c2ccccc2)N(c2ccccc2)C1=O | 0.3 | x
CCC(C)OC(=O)C(C)Oc1ccc2c3c(c(=O)oc2c1)CCC3 (stereo unspecified) | 13.8 | x
C[C@H](CO)N1C[C@H](C)[C@H](CN(C)S(=O)(=O)c2cn(C)cn2)Oc2ncc(C#Cc3ccc(C(F)(F)F)cc3)cc2C1=O | 7.4 | 0.129
C[C@@H]1CN([C@H](C)CO)C(=O)c2cccc(NC(=O)c3ccncc3)c2O[C@H]1CN(C)C | -1.8 | 0.3
O=C(c1ccc(Br)cc1)c1cc2c(cc1Br)OCCCO2 | 131.2* | -0.48
CCOC(=O)C1=CN(c2ccc(C)cc2)C=C(C(=O)OCC)C1c1cccs1 | 111.7* | x
CN1C(=O)/C(=C\c2cn(CC(=O)N3CCOCC3)c3ccccc23)C(=O)NC1=S | 3.0 | x
C[C@H]1CN([C@@H](C)CO)C(=O)Cc2cc(NC(=O)C3CCCCC3)ccc2O[C@H]1CN(C)CC1CCCCC1 | 12.2 | -0.457
COc1ccc(/C=C2\CCc3ccccc3C2=O)cc1Cn1cccn1 | 1.0 | x
C[C@H](CO)N1C[C@H](C)[C@H](CN(C)Cc2ccc(C(=O)Nc3ccccc3N)cc2)Oc2c(NC(=O)Nc3ccc(F)cc3)cccc2C1=O | 2.8 | -0.0281
COc1ccccc1-n1c(SCC(=O)Nc2ccccc2C)nc2ccc(I)cc2c1=O | 25.9 | x
CC(=O)Nc1cc2c(ccc3ccccc32)oc1=O | -6.3 | x
COc1ccc(C#Cc2cnc3c(c2)C(=O)N([C@H](C)CO)C[C@H](C)[C@H](CN(C)C(=O)Nc2cccc4ccccc24)O3)cc1OC | 147.7* | 0.097
C[C@H](CO)N1C[C@H](C)[C@H](CN(C)Cc2ccccc2)Oc2ncc(-c3cccc(C(F)(F)F)c3)cc2C1=O | 41.9 | 0.145
C[C@@H]1CN([C@H](C)CO)C(=O)Cc2cc(NC(=O)Nc3ccc4c(c3)OCO4)ccc2O[C@H]1CN(C)C | -0.7 | 10.9*
C[C@@H]1CCCCO[C@@H](CN(C)C(=O)C2CCCCC2)[C@@H](C)CN([C@H](C)CO)C(=O)c2cc(NS(=O)(=O)c3cccs3)ccc2O1 | 108.6* | -0.245
Cc1ccc(SCc2cc(=O)[nH]c(Nc3nc(C)c4ccccc4n3)n2)cc1 | -13.7 | x
NC1=NC(=O)/C(=C/c2ccc(I)o2)S1 | 141.1* | x
CCCN(C(=O)Cc1c(C(=O)O)n(CC)c2ccccc12)c1cccc(Cl)c1 | 10.7 | x
C[C@H](CO)N1C[C@H](C)[C@H](CN(C)S(=O)(=O)c2cccs2)Oc2ncc(C#Cc3ccc(F)cc3)cc2C1=O | 11.1 | 0.0111
CCOC(=O)c1cnc2c(C(F)(F)F)cccc2c1NCCCN1CCOCC1 | 112.7* | x
Cc1c2cnn(-c3ccccc3)c(=O)c2c(C)n1CCCC(=O)NCCc1ccccc1 | 47.5 | x
CCC(C)NC(=O)c1cc(-c2ccc(F)cc2)no1 (stereo unspecified) | -9.6 | x
SMILES | ROS inducer | YB-1 expression
C[C@H](CO)N1C[C@H](C)[C@@H](CN(C)Cc2ccc(C(F)(F)F)cc2)Oc2ccc(NC(=O)Cc3cn(C)c4ccccc34)cc2C1=O | 108.8* | 0.0358
Cc1ccc2nc(S/C=C/C(=O)c3ccccc3)[nH]c2c1 | 58.5 | -0.344
CC(=O)N1CCN(c2ccc([N+](=O)[O-])c(NCc3cccnc3)c2)CC1 | 40.0 | x
C[C@@H]1CN([C@@H](C)CO)C(=O)Cc2cc(NC(=O)Cc3cn(C)c4ccccc34)ccc2O[C@@H]1CN(C)Cc1ccc(-c2ccccc2)cc1 | 85.4* | 0.262
CC(Sc1ccc(Cl)cc1)C(=O)NCc1ccncc1 (stereo unspecified) | 5.7 | x
COc1ccc(CN(C)C[C@H]2Oc3ccc(NC(=O)CCN4CCOCC4)cc3CC(=O)N([C@@H](C)CO)C[C@@H]2C)cc1 | 14.3 | 0.081
C[C@@H]1CCCCO[C@H](CN(C)C)[C@@H](C)CN([C@H](C)CO)C(=O)c2cc(NS(=O)(=O)c3ccc(F)cc3)ccc2O1 | 92.7* | 0.469
CCOC(=O)c1nnn2c1nc(N(Cc1ccccc1)Cc1ccccc1)c1ccccc12 | 172.8* | 0.367
COc1ccc(CCNC(=O)c2ccc3c(=O)n(CCC4=CCCCC4)c(=S)[nH]c3c2)cc1OC | 95.6* | x
Cc1cc(C)c(C)c(Cn2cnc3ccccc32)c1C | -4.9 | x
C[C@@H]1CCCCO[C@H](CN(C)CC2CCCCC2)[C@@H](C)CN([C@H](C)CO)C(=O)c2cc(NS(=O)(=O)c3ccccc3)ccc2O1 | 119.0* | -0.612
CCOC(=O)c1cnc(N2CCOCC2)nc1N | 28.9 | -0.178
COc1ccc(C#Cc2cnc3c(c2)C(=O)N([C@H](C)CO)C[C@H](C)[C@H](CN(C)C(=O)NC2CCCCC2)O3)cc1OC | 134.8* | -0.632
C[C@H](CO)N1C[C@H](C)[C@@H](CN(C)C(=O)Nc2ccc3c(c2)OCO3)Oc2ccc(NC(=O)Nc3cccc4ccccc34)cc2C1=O | -8.7 | -0.198
CCCCC(CC)C(=O)Nc1c2c(nc3c1CCC3)CCCC2 (stereo unspecified) | -4.9 | x
Cc1cc(C)c(S(=O)(=O)N(CC#N)CC#N)c(C)c1 | -9.3 | x
CNC(=S)N(Cc1ccc(OC)cc1OC)c1ccc(I)cc1 | 14.5 | x
O=C(NCc1ccccc1)c1cnn(-c2ccccc2)c1-n1cccc1 | -1.5 | x
CC(C)n1nnc2c(=O)oc3ccccc3c21 | 79.4* | x
CN(C)S(=O)(=O)c1ccc2c(c1)/C(=C/c1cc3c([nH]1)CCCC3)C(=O)N2 | 98.2* | -0.369
Cc1noc(C)c1NC(=O)N(C)C[C@@H]1Oc2ccc(NC(=O)Cn3cnnn3)cc2C(=O)N([C@H](C)CO)C[C@@H]1C | -8.9 | 0.19
CCc1ccc(N2C(=O)Nc3ccccc3N2O)cc1 | -7.6 | x
C[C@H](CO)N1C[C@H](C)[C@@H](CN(C)Cc2ccc(-c3ccccc3)cc2)Oc2c(NS(=O)(=O)c3cccs3)cccc2C1=O | 88.6* | 0.268
O=S(=O)(c1ccc(Br)cc1)N1CCCCCC1 | 4.7 | 0.159
CCn1c(SCC(=O)Nc2ccccc2)nc2ccc(I)cc2c1=O | 108.7* | x
COc1cccc(S(=O)(=O)N(C)C[C@@H]2Oc3ncc(C#Cc4ccc(F)cc4)cc3C(=O)N([C@H](C)CO)C[C@@H]2C)c1 | 102.7* | -0.00216
